# Assay results from PubChem BioAssay (NCI).
# This is part of a sample that, as a whole, favours compounds with a hit. Of some 79,000 tested, about 15% had one in any assay. Values without a mark were called inactive. The source made the active and inactive calls. Rule as the data show it: active = growth inhibition above about 70%; inactive = the rest.
# What was measured:
# [1] = NCI Yeast Anticancer Drug Screen. Data for the rad50 strain (AID 155);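 also: 0% = growth of vehicle-only cultures of the same strain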; conditions: S. cerevisiae rad50 strain growth inhibition, stronger effect = higher value; at 50.0 µM unless noted
# Summary of the method: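 Readout: growth inhibition relative to vehicle-treated cultures. Compound exposure was carried out in a genetically defined yeast strain deficient in DNA damage repair.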
# [2] = NCI Yeast Anticancer Drug Screen. Data for the mec2-1 strain (AID 157); conditions: S. cerevisiae mec2-1 strain, stronger effect = higher value; at 50.0 µM unless noted
# Summary of the method: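 Using mec2-1 yeast: add compound, measure growth, express inhibition versus vehicle-treated cultures.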
# [3] = NCI Yeast Anticancer Drug Screen. Data for the sgs1 mgt1 strain (AID 161);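 also: 0% = growth of cultures given vehicle only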; conditions: S. cerevisiae sgs1 mgt1 strain, stronger effect = higher value; at 50.0 µM unless noted
# Summary of the method: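 Growth of a repair-deficient yeast mutant was monitored after compound treatment and expressed as inhibition relative to vehicle-treated cultures.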
# [4] = NCI Yeast Anticancer Drug Screen. Data for the cln2 rad14 strain (AID 165);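 also: 0% = growth equal to vehicle treated cultures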; conditions: S. cerevisiae cln2 rad14 strain, stronger effect = higher value; at 50.0 µM unless noted
# Summary of the method: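 Yeast strain cln2 rad14, bearing defects in cell cycle control and DNA repair, serves as the test system; values reflect growth inhibition compared with vehicle.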
# [5] = NCI Yeast Anticancer Drug Screen. Data for the bub3 strain (AID 167); conditions: S. cerevisiae bub3 mutant strain, stronger effect = higher value; at 50.0 µM unless noted
# Summary of the method: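 Readout: yeast growth inhibition, expressed relative to vehicle-only wells. The test organism is a mutant strain from a panel with lesions in DNA repair or checkpoint genes.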
# [6] = NCI Yeast Anticancer Drug Screen. Data for the mlh1 rad18 strain (AID 175); conditions: S. cerevisiae mlh1 rad18 strain growth inhibition, stronger effect = higher value; at 50.0 µM unless noted
# Summary of the method: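 Steps: expose repair-defective yeast to compound; measure growth; express inhibition against vehicle-treated controls.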
Structure (SMILES),growth inhibition [1],growth inhibition [2],growth inhibition [3],growth inhibition [4],growth inhibition [5],growth inhibition [6]
CCCCCCCCOC(=O)Nc1ccc(S(=O)(=O)NC2CCCCC2)cc1,7.05%,-2.9%,14.1%,37.8%,10.8%,20.6%
Nc1ncnc2c1ncn2C1OC(CO)C(NC(=O)C(N)Cc2ccccc2)C1O (stereo not given),7.2%,-4.7%,-2.8%,-32.3%,2.15%,-9.5%
O=C(Nc1noc(-c2ccccc2)n1)c1ccccc1CNc1noc(-c2ccccc2)n1,-7.75%,-4.85%,0.8%,-10.8%,-6.7%,0%
CC1(C)CC(=O)C(/C=N/C(=S)Nc2ccc(S(N)(=O)=O)cc2)=C(O)C1,-41.5%,-68.5%,-23.8%,-8.55%,-16.6%,-30.4%
CC1(C)C2CCC1(C)C(/C=N/NC(N)=O)C2 (stereo not given),5.4%,17.8%,-5.6%,-46%,20.4%,12.8%
CCCC1N[C@H](C(=O)O)CS1 (stereo not given in full),15.7%,7.1%,-1.85%,7.2%,10.1%,-3.85%
C=C1CC(c2ccccc2)(c2cccs2)OC1=O (stereo not given),67.7%,93.6% (active),96.2% (active),14.3%,90.5% (active),90.7% (active)
COc1cc(C)c(O)c(C(=O)O)c1,-3.7%,-7.65%,2.25%,0.05%,-1.45%,-4.25%
COc1c(O)cc2c(c1O)C1OC(CO)C(O)C(O)C1OC2=O (stereo not given),-4.3%,-15.4%,-3.85%,19.1%,-20.8%,0.5%
Nc1ccc(OCc2ccccc2)cc1[N+](=O)[O-],6.4%,-30.8%,11.3%,14.5%,-4.45%,21%
Cc1ccc([N+](=O)[O-])cc1NC(=O)/C(=N/NC(=S)NN)C1SC(=S)NC1=O (stereo not given),19.4%,-12.1%,12.2%,20.9%,-19.6%,-8.75%
CCC(CC)NC(CC)COC(=O)c1ccc(N)cc1 (stereo not given),8.4%,-4.3%,-0.05%,-0.5%,5.8%,-4.9%
Brc1cccc(C=NC23CC4CC(CC(C4)C2)C3)c1,13.7%,-13.8%,12.4%,-52.1%,-13.3%,-4.6%
O=C(Cc1ccc([N+](=O)[O-])cc1)Nc1cccc(O)c1,-4.85%,29.2%,-4.9%,-13.5%,47.4%,14.8%
O=C(O)CSCC(=O)Nc1ccccc1Cl,-11.6%,-10.3%,14.6%,6.05%,4.3%,-0.35%
Cc1ccc(C2=Nc3cc(C)c(Cl)cc3S(=O)(=O)NN2)cc1,-29.1%,-24.9%,-48.8%,-5.2%,-18.5%,-26.8%
NC(=S)c1cccc(OCCc2ccccc2)c1,97.7% (active),99.4% (active),99% (active),96.3% (active),99.2% (active),98.7% (active)
COC(=O)/C(C#N)=N/O,16.6%,-39.1%,-22.8%,8.4%,-7.7%,-21.6%
Cc1ccnc(NCCCNc2nccc(C)n2)n1,22.6%,-1.4%,14.1%,36.8%,5.2%,22.3%
OC(c1ccc(Cl)cc1)c1ccccn1 (stereo not given),1.7%,-9%,-7.3%,-17%,-18.9%,-8.75%

Structure (SMILES),growth inhibition [1],growth inhibition [2],growth inhibition [3],growth inhibition [4],growth inhibition [5],growth inhibition [6]
Cc1c(C)c(C(=O)Cc2ccccc2)c(C)c(C(=O)Cc2ccccc2)c1C,19.6%,-1.8%,-15.3%,12.3%,5.55%,0.65%
CCOC(=O)c1c(NS(=O)(=O)c2ccc(C)cc2)sc(C)c1-c1ccccc1,-21.4%,-0.45%,-6.2%,67.8%,6.85%,-3.65%
O=C1/C(=C/c2ccc(Cl)cc2)CCC1CN1CCOCC1 (stereo not given),89.8% (active),92.2% (active),89.2% (active),92.3% (active),91.1% (active),92% (active)
O=C(O)/C=C/c1cccc(F)c1,-16.6%,-12.2%,-4.9%,-15.9%,-17%,10.2%
CCN(CC)CCN1CC(=O)N2CCCCN2C(=O)C1,17.2%,4.5%,14.9%,13.4%,7.85%,10.6%
CCCCCCCCCC(OCC)OCC,-25.1%,-15.2%,-11.6%,-6.35%,-31.4%,-25.6%
O=C1CN(c2cccc(C(F)(F)F)c2)C(=O)CN1/N=C/c1ccc[nH]1,-27.7%,-3.25%,9.45%,15.8%,-7.1%,-5.4%
CCOP(=O)(OCC)C(C)(CC)N/C(=N/C(NC(C)=O)(C(F)(F)F)C(F)(F)F)NC1=NC(C(F)(F)F)(C(F)(F)F)N=C(C(F)(F)F)O1 (stereo not given),1.65%,4.65%,-26.8%,5.3%,-3.1%,-34.1%
CCOc1ccc(N=Nc2c(N)nc(N)[nH]c2=O)cc1,26.3%,23.6%,17.4%,19.9%,-1.25%,24.1%
CCOc1ccc(F)cc1,10.7%,-13.5%,16.5%,22.6%,6.3%,25.9%
CC1CC1C(N)C1CC1C (stereo not given),10.3%,3.15%,-1.95%,23.9%,10.8%,8.3%
CSCCCCC(N)C(=O)O (stereo not given),0.05%,3%,-0.9%,-14%,12.4%,-3.85%
CN(C)C(=S)Oc1c([N+](=O)[O-])cc([N+](=O)[O-])cc1C(C)(C)C,94% (active),89.9% (active),93.8% (active),78% (active),92.6% (active),95% (active)
Cn1c(=S)[nH]c2c(Cl)cc(Cl)cc2c1=O,-40.4%,-30.6%,-7.1%,-13.9%,-27.7%,-51.9%
CCCCCCCCCCCCCCCCC(C#N)C(=O)O (stereo not given),-14.4%,0.95%,-18.2%,-1%,-22.8%,-18.9%
Clc1cc2cc3cccc[n+]3cc2cc1Cl,54%,16.1%,26.2%,-22.9%,14.6%,3.7%
C=CCC(O)c1ccccc1OC (stereo not given),9.75%,9.25%,20.8%,5.15%,-5.9%,7.95%
CCN1CCN(c2nc3ccccc3c3c2CCOc2ccccc2-3)CC1,-12.4%,-16.9%,-15.8%,19.1%,0.25%,6%
Cc1ccc(C2=Nc3ccccc3NC(=O)C2)cc1,-2.6%,-20.1%,-12.6%,22.2%,-7.35%,-17.9%
CCOc1ccccc1NC(=O)C(=O)C(C(=O)c1ccc2ccccc2c1)C1OC(=O)c2ccccc21 (stereo not given),-4%,4.35%,13.6%,-50%,12.5%,0.45%
